Results filed as inconclusive are left out. Activity calls are given as the source filed them. Unless noted, calls come from the whole dose curve; as a rule, active = well fitted curve in the direction sought with a large enough effect in the repeat runs; inconclusive = weak or mixed curves; inactive = no such curve, though single readings can be large; an effect the other way counts as inactive or inconclusive.
Legend:
[1] = qHTS assay to identify small molecule that activate the aryl hydrocarbon receptor (AhR) signaling pathway - cell viability counter screen (AID 743086);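 note: HepG2 liver cells carrying the AhR DRE luciferase reporter; series mostly up to about 70 µM; nearly all actives have a fitted effect of over 45% in size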
How it was run: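 HepG2-AhR-luc (HG2L7.5c1) cells, 4000/well, were preincubated 5 h at 37C, exposed to compound in qHTS format for 24 hr at 37C, then given CellTiter-Fluor for 30 min; viability was read as fluorescence in the reporter wells.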

[2] = target: Peroxisome proliferator-activated receptor gamma (Homo sapiens) (UniProt P37231); test: qHTS assay to identify small molecule agonists of the peroxisome proliferator-activated receptor gamma (PPARg) signaling pathway (AID 743094; active = well fitted activation curve with a large enough effect in the signal ratio in the repeat runs, not every such curve was filed as active; the % refers to the signal ratio)
How it was run: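 GeneBLAzer PPARg UAS-bla HEK293H cells were plated, rested 5 h, then exposed to compounds for 17 h at 37C. Beta-lactamase activity was read by LiveBLAzer B/G FRET substrate fluorescence after 1 h at room temperature.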

[3] = qHTS assay to identify small molecule antagonists of the peroxisome proliferator-activated receptor gamma (PPARg) signaling pathway - cell viability counter screen (AID 743194); details: Potency: co-treated with 50 nM rosiglitazone; note: nearly all actives have a fitted effect of over 55% in size
How it was run: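 PPARg-UAS-bla HEK293H cells were plated, rested 5 h at 37 C, then treated with compounds plus rosiglitazone (50 nM final) for 17 h at 37 C; viability was then read by CellTiter-Glo luminescence after 30 min at room temperature.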

[4] = qHTS assay for small molecule agonists of the antioxidant response element (ARE) signaling pathway (AID 743202; active = well fitted activation curve with a large enough effect in the signal ratio in the repeat runs, not every such curve was filed as active; the % refers to the signal ratio; note: potency is the fitted concentration of half-maximal effect)
How it was run: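 Read-out: LiveBLAzer B/G FRET substrate fluorescence after 2 h at room temperature, following 16 h compound treatment at 37 C of HepG2 cells carrying an ARE-driven beta-lactamase reporter.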

[5] = qHTS assay for small molecule agonists of the antioxidant response element (ARE) signaling pathway - cell viability counter screen (AID 743203; calls by dose curve; note: nearly all actives have a fitted effect of over 55% in size)
How it was run: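 ARE-bla HepG2 cells were plated, rested 5 h at 37C/5% CO2, then exposed to compounds in DMSO for 16 h. Viability was read as CellTiter-Glo luminescence after 30 min at room temperature, in the same wells as the ARE screen.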

[6] = qHTS assay for small molecule activators of the heat shock response signaling pathway - cell viability counter screen (AID 743209); note: nearly all actives have a fitted effect of over 50% in size
How it was run: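 HSE-bla HeLa cells plated overnight, then exposed to Tox21 compounds (23 nL in DMSO) for 5 h at 37 C. After the bla reporter read, CellTiter-Glo was added in the same wells and luminescence read after 30 min at room temperature.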

[7] = qHTS assay for small molecule activators of the heat shock response signaling pathway (AID 743210; active = well fitted activation curve with a large enough effect in the signal ratio in the repeat runs, with a control signal flat, not every such curve was filed as active; the % refers to the signal ratio; note: series mostly up to about 63 µM)
How it was run: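 HSE-bla HeLa cells (beta-lactamase reporter under heat shock response elements) were exposed to compounds for 5 h at 37 C, then loaded with LiveBLAzer B/G FRET substrate for 2.5 h at room temperature before fluorescence reading.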

[8] = qHTS assay to identify small molecule agonists of the peroxisome proliferator-activated receptor delta (PPARd) signaling pathway - cell viability counter screen (AID 743211); note: nearly all actives have a fitted effect of over 55% in size
How it was run: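 Viability of GeneBLAzer PPARd UAS-bla HEK293H cells was assessed after 17 h compound incubation at 37C, using CellTiter-Glo reagent added after the reporter read and luminescence recorded 30 min later.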

[9] = qHTS assay to identify small molecule antagonists of the peroxisome proliferator-activated receptor delta (PPARd) signaling pathway - cell viability counter screen (AID 743213); note: nearly all actives have a fitted effect of over 50% in size
How it was run: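 Cytotoxicity counter screen: CellTiter-Glo luminescence read 30 min after addition, in the same wells as the reporter assay. There, PPARd UAS-bla HEK293H cells (3000/well) were treated 17 h at 37 C with compound and 300 nM L165041.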

[10] = qHTS assay to identify small molecule antagonists of the farnesoid-X-receptor (FXR) signaling pathway - cell viability counter screen (AID 743221; active = well fitted cell-killing curve with a large enough effect in the repeat runs, not every such curve was filed as active; note: nearly all actives have a fitted effect of over 50% in size)
How it was run: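 Quantitative HTS of the Tox21 10K library run in parallel with the beta-lactamase reporter read. HEK 293T cells carrying a UAS-driven bla reporter got compound and 50 uM CDCA (final) for 16 h; ATP-based luminescence followed.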

[11] = target: Vitamin D3 receptor (Homo sapiens) (UniProt P11473); test: qHTS assay to identify small molecule agonists of the vitamin D receptor (VDR) signaling pathway (AID 743222; calls by dose curve)
How it was run: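 VDR-bla cells plated 4 h at 37 C, then exposed to compounds for 16 h at 37 C. Beta-lactamase reporter activity measured by fluorescence after 2 h room-temperature loading with LiveBLAzer B/G FRET substrate.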

[12] = qHTS assay to identify small molecule agonists of the vitamin D receptor (VDR) signaling pathway - cell viability counter screen (AID 743224); note: series mostly up to about 63 µM; nearly all actives have a fitted effect of over 50% in size
How it was run: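 VDR-bla cells, 4 h after plating, exposed to compounds for 16 h at 37C; viability then read in the same wells as CellTiter-Glo luminescence after 30 min at room temperature, following the bla FRET read.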

[13] = target: Peroxisome proliferator-activated receptor gamma (Homo sapiens) (UniProt P37231); test: qHTS assay to identify small molecule antagonists of the peroxisome proliferator-activated receptor gamma (PPARg) signaling pathway (AID 743191; calls by dose curve; note: series mostly up to about 63 µM; nearly all actives have a fitted effect of over 30% in size)
How it was run: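 GeneBLAzer PPARg UAS-bla HEK293H cells carrying a UAS-driven beta-lactamase reporter were plated at 3000 cells/well, preincubated 5 h at 37C, then given compound for 17 h at 37C; LiveBLAzer B/G FRET substrate was read after 1 h at room temperature.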

[14] = target: Peroxisome proliferator-activated receptor delta (Homo sapiens) (UniProt Q03181); test: qHTS assay to identify small molecule agonists of the peroxisome proliferator-activated receptor delta (PPARd) signaling pathway (AID 743212; calls by dose curve)
How it was run: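 GeneBLAzer PPARd UAS-bla HEK293H cells (beta-lactamase reporter under UAS control), plated and rested 5 h at 37 C, then exposed to compounds in DMSO at 37 C; LiveBLAzer B/G FRET substrate added, 2 h room temperature, fluorescence read.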

[15] = target: Peroxisome proliferator-activated receptor delta (Homo sapiens) (UniProt Q03181); test: qHTS assay to identify small molecule antagonists of the peroxisome proliferator-activated receptor delta (PPARd) signaling pathway (AID 743215; active = well fitted inhibition curve with a large enough effect in the signal ratio in the repeat runs, not every such curve was filed as active; the % refers to the signal ratio;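 note: cells stimulated with agonist L165041 at 300 nM final during compound exposure; series mostly up to about 62 µM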)
How it was run: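 PPARd-bla HEK293H cells (UAS-bla reporter) preincubated 5 h, then given compound plus 300 nM final L165041 agonist for 17 h at 37 C. Beta-lactamase activity read by LiveBLAzer B/G FRET substrate fluorescence after 2 h at room temperature.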

[16] = target: Bile acid receptor (Homo sapiens) (UniProt Q96RI1); test: qHTS assay to identify small molecule antagonists of the farnesoid-X-receptor (FXR) signaling pathway (AID 743217; active = well fitted inhibition curve with a large enough effect in the signal ratio in the repeat runs, not every such curve was filed as active; the % refers to the signal ratio)
How it was run: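 FXR-UAS-bla HEK 293T cells (beta-lactamase reporter) given compound plus chenodeoxycholic acid (50 uM final), 16 h at 37C. LiveBLAzer B/G FRET substrate added for 2 h at room temperature; fluorescence read.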

[17] = qHTS assay to identify small molecule agonists of the farnesoid-X-receptor (FXR) signaling pathway - cell viability counter screen (AID 743218); note: nearly all actives have a fitted effect of over 45% in size
How it was run: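 FXR-UAS-bla HEK 293T cells exposed to compounds for 16 h at 37C. Cytotoxicity read in the same wells by CellTiter-Glo luminescence after 30 min at room temperature, following the beta-lactamase FRET read.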

[18] = target: Bile acid receptor (Homo sapiens) (UniProt Q96RI1); test: qHTS assay to identify small molecule agonists of the farnesoid-X-receptor (FXR) signaling pathway (AID 743220; active = well fitted activation curve with a large enough effect in the signal ratio in the repeat runs, not every such curve was filed as active; the % refers to the signal ratio)
How it was run: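 Beta-lactamase reporter under UAS control in GeneBLAzer FXR HEK 293T cells (5000/well) measured with LiveBLAzer FRET substrate after 2 h at room temperature. Compound exposure lasted 16 h at 37C.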

[19] = target: Vitamin D3 receptor (Homo sapiens) (UniProt P11473); test: qHTS assay to identify small molecule antagonists of the vitamin D receptor (VDR) signaling pathway (AID 743223; active = well fitted inhibition curve with a large enough effect in the signal ratio in the repeat runs, not every such curve was filed as active; the % refers to the signal ratio)
How it was run: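 Fluorescence from LiveBLAzer B/G FRET substrate, read after 2 h at room temperature, reflects beta-lactamase reporter activity in VDR-bla cells treated 16 h at 37C with compounds and agonist 1alpha,25-dihydroxyvitamin D3 (3 nM final).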

Measured: Potency

Sequence of Vitamin D3 receptor (Homo sapiens) (P11473 whole entry, looked up): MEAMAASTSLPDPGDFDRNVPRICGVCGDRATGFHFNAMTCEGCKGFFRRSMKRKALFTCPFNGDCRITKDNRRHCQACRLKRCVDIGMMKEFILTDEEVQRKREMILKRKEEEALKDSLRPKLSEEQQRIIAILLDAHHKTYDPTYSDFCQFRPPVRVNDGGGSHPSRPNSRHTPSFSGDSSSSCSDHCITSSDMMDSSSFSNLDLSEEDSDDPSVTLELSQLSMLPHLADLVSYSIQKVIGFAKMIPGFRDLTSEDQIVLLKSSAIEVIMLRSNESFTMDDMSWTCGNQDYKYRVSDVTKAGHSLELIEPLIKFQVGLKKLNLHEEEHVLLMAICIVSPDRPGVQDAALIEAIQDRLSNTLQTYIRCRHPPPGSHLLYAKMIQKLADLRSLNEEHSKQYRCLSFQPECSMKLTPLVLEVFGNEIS
Sequence of Peroxisome proliferator-activated receptor delta (Homo sapiens) (Q03181 whole entry, looked up): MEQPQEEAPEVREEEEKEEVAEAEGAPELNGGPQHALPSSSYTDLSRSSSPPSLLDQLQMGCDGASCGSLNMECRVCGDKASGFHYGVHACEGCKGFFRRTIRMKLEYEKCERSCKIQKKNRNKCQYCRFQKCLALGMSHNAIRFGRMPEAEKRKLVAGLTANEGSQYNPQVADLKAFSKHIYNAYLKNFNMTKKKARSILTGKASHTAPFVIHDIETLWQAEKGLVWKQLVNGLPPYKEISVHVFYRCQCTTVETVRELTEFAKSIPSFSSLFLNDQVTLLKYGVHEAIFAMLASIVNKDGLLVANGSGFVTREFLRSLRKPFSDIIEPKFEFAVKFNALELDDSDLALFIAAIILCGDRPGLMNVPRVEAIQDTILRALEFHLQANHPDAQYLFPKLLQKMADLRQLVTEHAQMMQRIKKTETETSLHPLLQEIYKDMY
Sequence of Peroxisome proliferator-activated receptor gamma (Homo sapiens) (P37231 whole entry, looked up): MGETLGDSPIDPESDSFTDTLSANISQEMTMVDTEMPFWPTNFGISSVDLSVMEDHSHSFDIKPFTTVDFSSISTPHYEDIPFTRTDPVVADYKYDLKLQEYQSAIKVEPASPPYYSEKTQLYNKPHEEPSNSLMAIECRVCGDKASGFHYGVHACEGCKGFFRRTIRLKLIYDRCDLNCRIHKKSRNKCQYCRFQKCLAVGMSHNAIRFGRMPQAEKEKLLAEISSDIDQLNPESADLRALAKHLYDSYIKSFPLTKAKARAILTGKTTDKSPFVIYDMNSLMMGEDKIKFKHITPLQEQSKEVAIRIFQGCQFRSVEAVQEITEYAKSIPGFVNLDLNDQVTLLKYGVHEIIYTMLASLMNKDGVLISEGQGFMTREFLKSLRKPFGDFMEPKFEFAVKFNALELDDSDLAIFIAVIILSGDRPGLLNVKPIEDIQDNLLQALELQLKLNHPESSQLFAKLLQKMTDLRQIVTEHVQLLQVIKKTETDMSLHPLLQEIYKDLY
Sequence of Bile acid receptor (Homo sapiens) (Q96RI1 whole entry, looked up): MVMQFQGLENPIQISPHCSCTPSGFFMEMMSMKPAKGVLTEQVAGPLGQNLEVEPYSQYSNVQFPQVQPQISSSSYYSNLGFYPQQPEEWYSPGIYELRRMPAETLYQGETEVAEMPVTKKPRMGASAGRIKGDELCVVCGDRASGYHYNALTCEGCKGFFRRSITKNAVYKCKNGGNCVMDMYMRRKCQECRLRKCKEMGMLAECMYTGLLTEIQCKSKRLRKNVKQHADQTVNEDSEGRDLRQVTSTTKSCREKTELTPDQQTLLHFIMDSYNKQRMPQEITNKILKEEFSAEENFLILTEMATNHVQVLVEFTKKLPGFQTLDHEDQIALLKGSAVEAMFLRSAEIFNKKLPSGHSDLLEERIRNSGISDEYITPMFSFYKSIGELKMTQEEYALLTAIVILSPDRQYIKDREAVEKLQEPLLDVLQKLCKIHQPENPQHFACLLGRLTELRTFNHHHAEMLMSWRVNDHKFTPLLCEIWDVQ

Nc1c(Cl)c(F)nc(OCC(=O)O)c1Cl
inactive: [1] | [2] | [3] | [4] | [5] | [6] | [7] | [8] | [9] | [10] | [11] | [12]

CC1=C2[C@H]3OC(=O)[C@@H](C)[C@@H]3CC[C@@]2(C)C=CC1=O
inactive: [1] | [2] | [13] | [3] | [5] | [6] | [7] | [8] | [14] | [9] | [15] | [16] | [17] | [18] | [10] | [12]

O=C(Cl)C(Cl)Cl
inactive: [1] | [2] | [3] | [4] | [5] | [6] | [7] | [8] | [14] | [9] | [15] | [17] | [10] | [11] | [19]

O=C(O)CBr
inactive: [1] | [2] | [3] | [4] | [5] | [6] | [7] | [8] | [14] | [9] | [17] | [11] | [19] | [12]

Cc1cccc2sc3nncn3c12
inactive: [1] | [2] | [3] | [5] | [6] | [7] | [8] | [14] | [9] | [16] | [17] | [18] | [10] | [12]

CC(C)c1ccc(O)cc1
inactive: [1] | [2] | [13] | [3] | [5] | [6] | [7] | [8] | [14] | [9] | [17] | [10] | [12]

CNC(=O)NC(O)C(Cl)(Cl)Cl (stereo not drawn)
inactive: [1] | [2] | [3] | [4] | [5] | [6] | [8] | [14] | [15] | [17] | [10] | [11] | [19] | [12]

CC(Cc1ccccc1)NCCCCl (stereo not drawn)
inactive: [3] | [4] | [5] | [6] | [7] | [8] | [14] | [9] | [16] | [17] | [18] | [10] | [11] | [12]

O=[N+]([O-])c1cccc(CCl)c1
inactive: [1] | [3] | [5] | [6] | [7] | [8] | [9] | [17] | [10] | [11] | [19] | [12]
active: [4] 31.3 µM

CON(C)C(=O)Nc1ccc(Br)c(Cl)c1
inactive: [1] | [2] | [5] | [6] | [8] | [17] | [10] | [11]

From PubChem BioAssay (Tox21)
